Assay results published in PubChem BioAssay AID687 (PCMD, 2007).
Hit rate of the full screen: of about 33,000 compounds, about 95 (0.3%) were called active.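 How the source made its calls: active means inhibition above 40% in the primary screen; inactive means the rest.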 The sample as a whole holds a higher share of actives than the screen did.

The compounds below were run against Coagulation factor XI (Homo sapiens) (UniProt P03951) (assay: human FXIa protease inhibitors, primary screen, biochemical, single compound per well (AID 687;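 further: 0% = enzyme without compound and 100% = blank wells lacking enzyme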)). Conditions: purified human FXIa, fluorogenic AMC substrate cleavage; at 10 µM; stronger effect = higher value.
Sequence of Coagulation factor XI (Homo sapiens) (P03951 19-387 limits assumed): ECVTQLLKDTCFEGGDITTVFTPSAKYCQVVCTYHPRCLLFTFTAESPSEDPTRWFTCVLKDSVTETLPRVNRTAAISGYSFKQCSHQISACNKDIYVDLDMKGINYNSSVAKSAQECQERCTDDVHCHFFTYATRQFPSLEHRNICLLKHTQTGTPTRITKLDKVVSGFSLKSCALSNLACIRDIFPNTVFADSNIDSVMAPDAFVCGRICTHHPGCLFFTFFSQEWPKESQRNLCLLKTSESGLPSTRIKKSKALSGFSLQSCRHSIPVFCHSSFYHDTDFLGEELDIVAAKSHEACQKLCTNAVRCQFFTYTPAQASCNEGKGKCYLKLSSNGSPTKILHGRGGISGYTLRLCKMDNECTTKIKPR
Sequence of Coagulation factor XI (Homo sapiens) (P03951 388-625 limits assumed): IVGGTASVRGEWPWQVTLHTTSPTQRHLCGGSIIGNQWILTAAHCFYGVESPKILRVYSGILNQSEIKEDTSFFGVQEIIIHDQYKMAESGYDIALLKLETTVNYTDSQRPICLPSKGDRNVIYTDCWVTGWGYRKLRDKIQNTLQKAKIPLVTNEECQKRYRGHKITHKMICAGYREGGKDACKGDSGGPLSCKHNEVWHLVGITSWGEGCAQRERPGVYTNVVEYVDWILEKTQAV

inhibition, active:
CCOC(=O)c1c(C)nc2c(c1C)c(=O)oc1ccccc12 43.4%

inhibition, inactive:
Cn1nnnc1SCC(=O)N1CCN(C(c2ccccc2)c2ccccc2)CC1 -3.99%, Nn1c(SCC(=O)NC2CCCC2)nnc1-c1ccccc1F -0.95%, CCC1(C)Cc2c(sc3nc(SC)nc(N)c23)CO1 (stereo not given) 14.2%, Cc1cccc(NC(=O)CN2C(=O)CNC2=O)c1 7.39%, COc1ccccc1CNS(=O)(=O)c1ccc(C)cc1 -5.43%, Cc1cccc(N2CCN(S(=O)(=O)c3ccc4[nH]c(=O)c(=O)[nH]c4c3)CC2C)c1 (stereo not given) -6.46%, CCOC(=O)CN(Cc1ccc(OC)c(OC)c1)S(=O)(=O)c1ccc(OC)cc1 6.28%, COc1ccc(N/N=C2/CCCCC2=O)cc1 19.4%, Cc1cc(=O)oc2ccc(OCC(=O)O)cc12 -9.94%, CCOc1ccccc1NC(=O)Nc1cc(OC)ccc1OC -0.13%, COc1ccc(-c2cn(-c3ccc(C)cc3)c(=O)n2CC(=O)Nc2ccc(OC)c(OC)c2)cc1 -1.74%, O=C(O)CSCc1ccc(C(=O)O)o1 0.52%, N#C/C(=C(\O)CCl)c1nnc2n1CCCCC2 -2.88%, CCc1nc(N2CCN(c3nc(C)cc(C)n3)CC2)c2oc3ccccc3c2n1 -4.81%, CC1CN(S(=O)(=O)c2ccccc2)C(C)CN1S(=O)(=O)c1ccccc1 (stereo not given) 1.71%, COc1ccc(-n2nc3c(c2NC(=O)Cc2cccc(C)c2)CS(=O)C3)cc1 (stereo not given) 4.35%, COC(=O)c1cccc(N(C(=O)c2ccco2)C(C(=O)NC2CCCC2)c2ccco2)c1 (stereo not given) -11.4%, O=C(NCc1ccco1)C1(c2ccc(Cl)cc2)CCCC1 -4.42%, Cc1nnc(SCC(=O)N2CCc3ccccc3C2)s1 21.3%, O=C(CCN1c2ccccc2Sc2ccccc21)Nc1ccccc1 -11.6%, O=c1c2ccccc2nc2n1C1(CCCCC1)Cc1ccccc1-2 -5.48%, COc1ccc(Cl)cc1C(=O)Nc1ccc(N(C)C(C)=O)cc1 13.5%, Cc1ccc(OCC(=O)Nn2cnc3ccccc32)cc1 13.2%, O=C(O)c1cc2ccccc2c(=O)s1 3.97%, Oc1ccccc1CNc1ncc(Br)cc1Br -10.8%, Nc1nc(SCc2ccccc2Cl)n[nH]1 -1.35%, O=C(COc1ccc(Cl)cc1)NCCSc1ccccc1 6.47%, CC(=O)OC(C(=O)NCCc1ccccc1)c1cccnc1 (stereo not given) 4.94%, CCC(=O)NC(Nc1nc2ccc(C)cc2s1)(C(=O)OC)C(F)(F)F (stereo not given) 0.39%, Cc1ccc(S(=O)(=O)N2CCN(Cc3cccc(C)c3O)CC2)cc1 -1.32%, CCOc1ccc(-c2nc(C)sc2CC(=O)O)cc1 -1.47%, CC1=NN(C(C)C)C(=O)C1 28.4%, CC(C)(C)NC(=O)CN(Cc1cccs1)C(=O)CNS(=O)(=O)c1ccccc1 -7.23%, CC1CCC(N2CC(=O)N(Cc3ccc4c(c3)OCO4)C(c3ccc(F)cc3)C2=O)CC1 (stereo not given) 1.08%, COc1ccc(-n2cnc3cc(NCc4ccco4)ccc32)cc1 4.4%, COC(=O)C1CCN(CC(N)=O)CC1 -11.2%, CC(C)C(c1nnnn1Cc1ccccc1)N1CCC(C(N)=O)CC1 (stereo not given) 3.2%, C=CCC(NCc1ccco1)c1ccc(OC)cc1 (stereo not given) 4.05%, CC(=O)Nc1ccc(NC(=O)CSCc2cnn(-c3ccccc3)c2-n2cccc2)cc1 6.64%, Cc1ccsc1C(=O)OCC(=O)c1cc2ccccc2o1 3.48%, O=P(c1ccc2c(c1)OCCO2)(N1CCOCC1)N1CCOCC1 2.3%, COC(=O)Nc1ccc(S(=O)(=O)N2CCN(CCN3C(=O)C4C5C=CC(C5)C4C3=O)CC2)cc1 (stereo not given) 7.92%, O=C(c1ccco1)N1CCN(C(=O)C2CCCN(S(=O)(=O)c3cccc4nsnc34)C2)CC1 (stereo not given) -6.85%, O=C(Cc1ccc(-n2c(=O)[nH]c3ccccc3c2=O)cc1)N1CCN(c2cccc(Cl)c2)CC1 3.03%, CCOC(=O)C1=C(C)NC2=C(C(=O)CC(C)(C)C2)C1c1ccsc1 (stereo not given) 1.22%, O=C(CN1CCCCCC1)N1c2ccccc2Sc2ccc(C(F)(F)F)cc21 2.04%, CCc1ccc(CNC(=O)CCc2nc(-c3cccs3)no2)cc1 5.18%, O=c1nc(N2CCOCC2)nc2n1CCO2 0.16%, Cc1cccc(N2CCN(C(=O)c3cnn4c(C(F)F)cc(-c5ccccc5)nc34)CC2)c1C 3.2%
